{"source": "PubChem BioAssay AID1159580", "about": "(chemical genetic matrix, 2015)", "assay": "chemical genetic growth profiling, strain panel (AID 1159580);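 also: tested at 20 µM; growth read once vehicle control cultures reached saturation at 30 °C; 1 = growth at the plate median or of vehicle wells; lower values mean less growth of the strain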", "settings": "growth OD", "note": "Out of some 5,500 compounds screened, about 2,000 (36%) were called active. About 18% were inconclusive and are not listed. This is one part of the list. Values without a mark were called inactive. Rule as the data show it: active = normalized growth mostly below about 0.91 (no sharp cut-off); inconclusive = no clear call, values can overlap the other calls; inactive = mostly above about 0.92."}
{"smiles": "Cc1cc(O)c2c(c1O)C(=O)c1c(O)cc(C)c(O)c1C2=O", "values": [{"measurement": "normalized growth", "setting": "S. cerevisiae deletion strains, locus YJR075W, strain HOC1, hits give low values", "result": 1.01}, {"measurement": "normalized growth", "setting": "S. cerevisiae deletion strains, locus YKL009W, strain mrt4, hits give low values", "result": 1.05}, {"measurement": "normalized growth", "setting": "S. cerevisiae deletion strains, locus YKL068W, hits give low values", "result": 0.995}, {"measurement": "normalized growth", "setting": "S. cerevisiae deletion strains, locus YKL085W, strain MDH1 (second series), hits give low values", "result": 1.01}, {"measurement": "normalized growth", "setting": "S. cerevisiae deletion strains, locus YKL085W, strain MDH1, hits give low values", "result": 1.01}, {"measurement": "normalized growth", "setting": "S. cerevisiae deletion strains, locus YKL160W, strain elf1, hits give low values", "result": 0.985}, {"measurement": "normalized growth", "setting": "S. cerevisiae deletion strains, locus YKL190W, strain CNB1, hits give low values", "result": 0.984}, {"measurement": "normalized growth", "setting": "S. cerevisiae deletion strains, locus YKR001C, strain vps1, hits give low values", "result": 0.971}, {"measurement": "normalized growth", "setting": "S. cerevisiae deletion strains, locus YKR026C, strain gcn3, hits give low values", "result": 0.979}, {"measurement": "normalized growth", "setting": "S. cerevisiae deletion strains, locus YKR091W, strain srl3, hits give low values", "result": 0.968}, {"measurement": "normalized growth", "setting": "S. cerevisiae deletion strains, locus YLL001W, strain dnm1, hits give low values", "result": 0.966}, {"measurement": "normalized growth", "setting": "S. cerevisiae deletion strains, locus YLL026W, hits give low values", "result": 0.988}, {"measurement": "normalized growth", "setting": "S. cerevisiae deletion strains, locus YLL041C, strain sdh2, hits give low values", "result": 0.981}, {"measurement": "normalized growth", "setting": "S. cerevisiae deletion strains, locus YLR027C, strain aat2, hits give low values", "result": 0.966}, {"measurement": "normalized growth", "setting": "S. cerevisiae deletion strains, locus YLR039C, strain RIC1, hits give low values", "result": "0.635 (active)"}, {"measurement": "normalized growth", "setting": "S. cerevisiae deletion strains, locus YLR058C, strain SHM2, hits give low values", "result": 0.93}, {"measurement": "normalized growth", "setting": "S. cerevisiae deletion strains, locus YLR102C, strain apc9, hits give low values", "result": 0.999}, {"measurement": "normalized growth", "setting": "S. cerevisiae deletion strains, locus YLR113W, strain HOG1, hits give low values", "result": 1.03}, {"measurement": "normalized growth", "setting": "S. cerevisiae deletion strains, locus YLR221C, strain rsa3, hits give low values", "result": 0.948}, {"measurement": "normalized growth", "setting": "S. cerevisiae deletion strains, locus YLR258W, strain gsy2, hits give low values", "result": 0.977}, {"measurement": "normalized growth", "setting": "S. cerevisiae deletion strains, locus YLR262C, strain YPT6 (second series), hits give low values", "result": 0.887}, {"measurement": "normalized growth", "setting": "S. cerevisiae deletion strains, locus YLR262C, strain YPT6, hits give low values", "result": 0.675}, {"measurement": "normalized growth", "setting": "S. cerevisiae deletion strains, locus YLR268W, strain sec22, hits give low values", "result": 0.964}, {"measurement": "normalized growth", "setting": "S. cerevisiae deletion strains, locus YLR320W, strain mms22, hits give low values", "result": 0.965}, {"measurement": "normalized growth", "setting": "S. cerevisiae deletion strains, locus YLR330W, strain CHS5, hits give low values", "result": 0.956}, {"measurement": "normalized growth", "setting": "S. cerevisiae deletion strains, locus YLR342W, strain FKS1 (second series), hits give low values", "result": 0.981}, {"measurement": "normalized growth", "setting": "S. cerevisiae deletion strains, locus YLR342W, strain FKS1, hits give low values", "result": 0.98}, {"measurement": "normalized growth", "setting": "S. cerevisiae deletion strains, locus YLR357W, strain rsc2, hits give low values", "result": 0.976}, {"measurement": "normalized growth", "setting": "S. cerevisiae deletion strains, locus YLR370C, strain arc18, hits give low values", "result": 0.987}, {"measurement": "normalized growth", "setting": "S. cerevisiae deletion strains, locus YLR371W, strain rom2, hits give low values", "result": 1}, {"measurement": "normalized growth", "setting": "S. cerevisiae deletion strains, locus YLR384C, strain iki3, hits give low values", "result": 0.962}, {"measurement": "normalized growth", "setting": "S. cerevisiae deletion strains, locus YLR418C, strain cdc73, hits give low values", "result": 1.02}, {"measurement": "normalized growth", "setting": "S. cerevisiae deletion strains, locus YML016C, strain PPZ1, hits give low values", "result": 0.958}, {"measurement": "normalized growth", "setting": "S. cerevisiae deletion strains, locus YML032C, strain rad52, hits give low values", "result": 0.974}, {"measurement": "normalized growth", "setting": "S. cerevisiae deletion strains, locus YML120C, strain ndi1, hits give low values", "result": "0.912 (active)"}, {"measurement": "normalized growth", "setting": "S. cerevisiae deletion strains, locus YML124C, strain tub3, hits give low values", "result": 0.997}, {"measurement": "normalized growth", "setting": "S. cerevisiae deletion strains, locus YMR058W, strain fet3, hits give low values", "result": 0.923}, {"measurement": "normalized growth", "setting": "S. cerevisiae deletion strains, locus YMR078C, strain ctf18, hits give low values", "result": 0.981}, {"measurement": "normalized growth", "setting": "S. cerevisiae deletion strains, locus YMR125W, strain sto1, hits give low values", "result": 0.99}, {"measurement": "normalized growth", "setting": "S. cerevisiae deletion strains, locus YMR129W, hits give low values", "result": 0.981}, {"measurement": "normalized growth", "setting": "S. cerevisiae deletion strains, locus YMR205C, strain PFK2, hits give low values", "result": 0.993}, {"measurement": "normalized growth", "setting": "S. cerevisiae deletion strains, locus YMR223W, strain ubp8, hits give low values", "result": 0.989}, {"measurement": "normalized growth", "setting": "S. cerevisiae deletion strains, locus YMR231W, strain pep5, hits give low values", "result": 0.959}, {"measurement": "normalized growth", "setting": "S. cerevisiae deletion strains, locus YMR263W, strain SAP30, hits give low values", "result": 1.01}, {"measurement": "normalized growth", "setting": "S. cerevisiae deletion strains, locus YMR307W, strain GAS1, hits give low values", "result": 0.778}, {"measurement": "normalized growth", "setting": "S. cerevisiae deletion strains, locus YNL067W, strain RPL9B, hits give low values", "result": 0.991}, {"measurement": "normalized growth", "setting": "S. cerevisiae deletion strains, locus YNL071W, strain lat1, hits give low values", "result": 0.984}, {"measurement": "normalized growth", "setting": "S. cerevisiae deletion strains, locus YNL128W, strain TEP1, hits give low values", "result": 0.96}, {"measurement": "normalized growth", "setting": "S. cerevisiae deletion strains, locus YNL153C, strain GIM3, hits give low values", "result": 0.965}, {"measurement": "normalized growth", "setting": "S. cerevisiae deletion strains, locus YNL183C, strain NPR1, hits give low values", "result": 0.951}, {"measurement": "normalized growth", "setting": "S. cerevisiae deletion strains, locus YNL209W, strain ssb2, hits give low values", "result": 0.969}, {"measurement": "normalized growth", "setting": "S. cerevisiae deletion strains, locus YNL233W, strain BNI4, hits give low values", "result": 0.982}, {"measurement": "normalized growth", "setting": "S. cerevisiae deletion strains, locus YNL248C, strain rpa49, hits give low values", "result": 0.95}, {"measurement": "normalized growth", "setting": "S. cerevisiae deletion strains, locus YNL250W, strain rad50, hits give low values", "result": 0.974}, {"measurement": "normalized growth", "setting": "S. cerevisiae deletion strains, locus YNL271C, strain bni1, hits give low values", "result": 0.987}, {"measurement": "normalized growth", "setting": "S. cerevisiae deletion strains, locus YNL298W, strain CLA4, hits give low values", "result": 0.98}, {"measurement": "normalized growth", "setting": "S. cerevisiae deletion strains, locus YNL307C, strain MCK1, hits give low values", "result": 1.01}, {"measurement": "normalized growth", "setting": "S. cerevisiae deletion strains, locus YNL322C, strain KRE1 (second series), hits give low values", "result": 0.944}, {"measurement": "normalized growth", "setting": "S. cerevisiae deletion strains, locus YNL322C, strain KRE1, hits give low values", "result": 0.984}, {"measurement": "normalized growth", "setting": "S. cerevisiae deletion strains, locus YNR049C, strain mso1, hits give low values", "result": 0.965}, {"measurement": "normalized growth", "setting": "S. cerevisiae deletion strains, locus YNR052C, strain pop2, hits give low values", "result": 0.98}, {"measurement": "normalized growth", "setting": "S. cerevisiae deletion strains, locus YOL006C, strain TOP1, hits give low values", "result": "0.491 (active)"}, {"measurement": "normalized growth", "setting": "S. cerevisiae deletion strains, locus YOL012C, strain htz1", "result": 1.11}, {"measurement": "normalized growth", "setting": "S. cerevisiae deletion strains, locus YOL147C, strain pex11, hits give low values", "result": 1}, {"measurement": "normalized growth", "setting": "S. cerevisiae deletion strains, locus YOR001W, strain rrp6, hits give low values", "result": 0.962}, {"measurement": "normalized growth", "setting": "S. cerevisiae deletion strains, locus YOR061W, strain CKA2, hits give low values", "result": 0.934}, {"measurement": "normalized growth", "setting": "S. cerevisiae deletion strains, locus YOR069W, strain VPS5, hits give low values", "result": 0.975}, {"measurement": "normalized growth", "setting": "S. cerevisiae deletion strains, locus YOR070C, strain gyp1, hits give low values", "result": 0.972}, {"measurement": "normalized growth", "setting": "S. cerevisiae deletion strains, locus YOR080W, strain dia2, hits give low values", "result": 0.974}, {"measurement": "normalized growth", "setting": "S. cerevisiae deletion strains, locus YOR083W, strain WHI5, hits give low values", "result": 0.964}, {"measurement": "normalized growth", "setting": "S. cerevisiae deletion strains, locus YOR106W, strain vam3, hits give low values", "result": 0.937}, {"measurement": "normalized growth", "setting": "S. cerevisiae deletion strains, locus YOR136W, strain idh2, hits give low values", "result": 1.01}, {"measurement": "normalized growth", "setting": "S. cerevisiae deletion strains, locus YOR144C, strain elg1, hits give low values", "result": 0.988}, {"measurement": "normalized growth", "setting": "S. cerevisiae deletion strains, locus YOR184W, strain ser1, hits give low values", "result": 1.02}, {"measurement": "normalized growth", "setting": "S. cerevisiae deletion strains, locus YOR231W, strain MKK1, hits give low values", "result": 0.996}, {"measurement": "normalized growth", "setting": "S. cerevisiae deletion strains, locus YOR265W, strain rbl2, hits give low values", "result": 0.971}, {"measurement": "normalized growth", "setting": "S. cerevisiae deletion strains, locus YOR270C, strain vph1, hits give low values", "result": 0.841}, {"measurement": "normalized growth", "setting": "S. cerevisiae deletion strains, locus YOR290C, strain snf2, hits give low values", "result": 0.914}, {"measurement": "normalized growth", "setting": "S. cerevisiae deletion strains, locus YOR316C, strain cot1, hits give low values", "result": 0.997}, {"measurement": "normalized growth", "setting": "S. cerevisiae deletion strains, locus YPL051W, strain arl3, hits give low values", "result": 0.953}, {"measurement": "normalized growth", "setting": "S. cerevisiae deletion strains, locus YPL055C, strain LGE1, hits give low values", "result": 1.01}, {"measurement": "normalized growth", "setting": "S. cerevisiae deletion strains, locus YPL078C, strain atp4, hits give low values", "result": 0.982}, {"measurement": "normalized growth", "setting": "S. cerevisiae deletion strains, locus YPL106C, strain sse1, hits give low values", "result": 0.953}, {"measurement": "normalized growth", "setting": "S. cerevisiae deletion strains, locus YPL240C, strain hsp82, hits give low values", "result": 0.98}, {"measurement": "normalized growth", "setting": "S. cerevisiae deletion strains, locus YPL241C, strain CIN2, hits give low values", "result": 0.995}, {"measurement": "normalized growth", "setting": "S. cerevisiae deletion strains, locus YPL256C, strain CLN2, hits give low values", "result": 0.993}, {"measurement": "normalized growth", "setting": "S. cerevisiae deletion strains, locus YPR119W, strain clb2, hits give low values", "result": 0.986}, {"measurement": "normalized growth", "setting": "S. cerevisiae deletion strains, locus YPR141C, strain kar3, hits give low values", "result": 0.978}, {"measurement": "normalized growth", "setting": "S. cerevisiae deletion strains, locus YPR163C, strain tif3, hits give low values", "result": 1}, {"measurement": "normalized growth", "setting": "S. cerevisiae deletion strains, locus YPR167C, strain met16, hits give low values", "result": 0.989}, {"measurement": "normalized growth", "setting": "S. cerevisiae deletion strains, strain wtn01, hits give low values", "result": 0.998}, {"measurement": "normalized growth", "setting": "S. cerevisiae strains, strain wild type, hits give low values", "result": 0.989}]}
